Results as given in PubChem BioAssay AID588342 (National Center for Advancing Translational Sciences (NCATS), 2011).
Screen size: about 360,000 compounds; about 25,000 (6.9%) were called active. Not shown: some 9% with an inconclusive outcome. The call rests on the fitted dose curve; in most records, active means well fitted inhibition curve with a large enough effect; inconclusive means small, poorly fitted or top-dose-only effect; inactive means flat fitted curve, though single readings scatter. Only a selection was taken, and actives are over-represented in it overall.

molecular target: Luciferin 4-monooxygenase (Photinus pyralis) (UniProt P08659); assay: qHTS profiling assay for firefly luciferase inhibitor/activator using purifed enzyme and Km concentrations of substrates (counterscreen for miR-21 project); settings: purified FLuc, luminescence inhibition; series mostly up to 57.5 µM; activity change, negative = inhibition: at the top concentration; further: nearly all actives have a fitted effect of over 55% in size;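 on activity change, negative = inhibition: plate controls were vehicle for no effect and reference inhibitor for full effect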
How it was run: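 Purified P. pyralis luciferase (10nM final) with 10uM D-luciferin and 10uM ATP (Km levels) in 50mM Tris acetate pH 7.5, 10mM Mg acetate, 0.01% Tween-20, 0.05% BSA; qHTS 6-point titration, ~60 µM downward; luminescence read.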
Potency means the concentration at half of the fitted maximal effect.

Chain of Luciferin 4-monooxygenase (Photinus pyralis) (P08659 whole entry, looked up): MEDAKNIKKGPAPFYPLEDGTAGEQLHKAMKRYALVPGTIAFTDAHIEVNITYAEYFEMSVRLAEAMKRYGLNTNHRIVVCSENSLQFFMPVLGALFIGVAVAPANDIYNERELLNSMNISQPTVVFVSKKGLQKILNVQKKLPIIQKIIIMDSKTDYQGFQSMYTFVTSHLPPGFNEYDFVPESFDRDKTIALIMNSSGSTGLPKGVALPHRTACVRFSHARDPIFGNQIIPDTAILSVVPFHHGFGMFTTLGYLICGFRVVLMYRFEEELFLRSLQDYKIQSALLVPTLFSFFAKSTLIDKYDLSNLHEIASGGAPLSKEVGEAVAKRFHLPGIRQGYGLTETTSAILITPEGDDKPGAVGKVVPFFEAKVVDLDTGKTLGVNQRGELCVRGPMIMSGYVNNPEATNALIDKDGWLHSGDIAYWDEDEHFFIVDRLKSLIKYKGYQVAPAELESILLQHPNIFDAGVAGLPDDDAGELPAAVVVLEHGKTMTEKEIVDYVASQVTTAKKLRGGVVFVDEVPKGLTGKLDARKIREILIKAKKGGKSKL

Row | Compound | activity change, negative = inhibition | Potency
1 | O=C(CCNS(=O)(=O)c1ccccc1)NCCSc1ccc(Br)cc1 | -0.614% (inactive) | 
2 | CC1=C(C(=O)OCc2ccccc2)C(c2ccc(C(F)(F)F)cc2)NC(=O)N1CCCCCC(=O)O (centres undefined) | -18% (inactive) | 
3 | O=C(/C=C/c1ccco1)Nc1ccc(Oc2ccccc2)cc1 |  | 6.01 µM (active)
4 | Cc1cccc(OCCCC(=O)Nc2sc3c(c2C(N)=O)CCC(C)C3)c1 (centres undefined) | -8.63% (inactive) | 
5 | CC(C)C(=O)Nc1ccc(C(=O)NNC(=O)c2cccs2)cc1 | -12.4% (inactive) | 
6 | Cc1ccc(S(=O)(=O)c2cn(Cc3ccccc3)c3cc(N4CCCC4)c(F)cc3c2=O)c(C)c1 | -2.49% (inactive) | 
7 | Cc1csc2nc(COc3ccc(NC(=O)COc4ccccc4)cc3)cc(=O)n12 | -0.705% (inactive) | 
8 | O=C(Nc1ccncc1)c1cc(-c2ccccn2)nc2ccc(Br)cc12 | -3.8% (inactive) | 
9 | Cc1ccc(S(=O)(=O)N(C)C)cc1NC(=O)c1ccccc1Br | -3.56% (inactive) | 
10 | COc1ccccc1N1CCN(C2C(=O)c3ccccc3N2C(C)=O)CC1 (centres undefined) | -18% (inactive) | 
11 | O=C(NCc1cn2ccsc2n1)Nc1cccc(Cl)c1 | -16.5% (inactive) | 
12 | O=C(CSc1nnc(SCc2ccc(Cl)cc2)s1)N/N=C/c1ccccc1Cl |  | 6.01 µM (active)
13 | CCc1nc(SCC(=O)NNC(=O)c2ccc(C)cc2)c2ccccc2n1 | -2.39% (inactive) | 
14 | CCc1ccccc1N1CC(c2nc3ccccc3n2CCCCOc2ccccc2)CC1=O (centres undefined) | 3.12% (inactive) | 
15 | Cc1ccc(-n2c(SCC(=O)Nc3cccc(F)c3)nc3c(oc4ccccc43)c2=O)cc1C | -9.06% (inactive) | 
16 | Cc1cc(NC(=O)CC(C)C)cc(-c2nc3ncccc3o2)c1O | 2.31% (inactive) | 
17 | Cc1ccc(Cn2cc(CCC(=O)NCc3ccc(OC(C)C)cc3)c3ccccc32)cc1 | 3.04% (inactive) | 
18 | CN(C(=O)COC(=O)Cn1cnc2c1c(=O)n(C)c(=O)n2C)C1(C#N)CCCCC1 | 3.02% (inactive) | 
19 | COC(=O)c1cc(NC(=O)c2sc3ccccc3c2Cl)cc(C(=O)OC)c1 | 5.83% (inactive) | 
20 | Cc1ccc(OCCOc2cccc(/C=N/NC(N)=O)c2)cc1 | -15.1% (inactive) | 
21 | CC(=O)Nc1ccc(S(=O)(=O)Nc2cccc(NC(=O)C(C)(C)C)c2)cc1 | 0.526% (inactive) | 
22 | CN(C(=O)COC(=O)CCCc1c[nH]c2ccccc12)c1c(N)n(Cc2ccccc2)c(=O)[nH]c1=O | 4.71% (inactive) | 
23 | CCC1=Nc2cc(C(=O)NCC(C)c3ccccc3)ccc2Sc2ccc(C)cc21 (centres undefined) | -8.78% (inactive) | 
24 | COc1ccc(NC(=O)CSc2nc3ccccc3n2CC(=O)N2CCCCC2C)cc1 (centres undefined) | -2.28% (inactive) | 
25 | COc1ccccc1-c1cnn2c(N3CCOCC3)cc(C)nc12 |  | 6.01 µM (active)
26 | CC(C)C(NS(=O)(=O)c1cccs1)C(=O)Nc1nc(C(C)(C)C)cs1 (centres undefined) | 0.0539% (inactive) | 

Row | Compound | activity change, negative = inhibition | Potency
27 | Cc1ccc(CCNC(=O)Cn2c(-c3cccs3)cc3cc(F)ccc32)cc1 | -1.98% (inactive) | 
28 | CCn1c(=O)c(=O)[nH]c2c(=O)oc3ccc(S(=O)(=O)Nc4ccc(OC)cc4)cc3c21 | 1.02% (inactive) | 
29 | COc1ccccc1C(=O)Nc1ccc(OCc2nnc3c4ccccc4c(C)nn23)cc1 |  | 4.26 µM (active)
30 | CC1CCCC(NC(=O)c2cc(-c3ccncc3)nc3ccccc23)C1C (centres undefined) | 0.447% (inactive) | 
31 | CCN(Cc1ccccc1)S(=O)(=O)c1ccc2c(c1)CCCN2C(C)=O | -8.62% (inactive) | 
32 | O=c1c2ccccc2nc2n1C1(CCCCC1)Cc1ccccc1-2 | -1.54% (inactive) | 
33 | O=Cc1ccc(Oc2cccc(C(F)(F)F)c2)nc1 | -3.32% (inactive) | 
34 | CC(=O)Nc1cccc(/C(C)=N/NC(=O)c2c(-c3ccccc3Cl)noc2C)c1 | -2.43% (inactive) | 
35 | C/C(=N\NC(=O)CC(C)C)c1c(C(F)(F)F)[nH]n(-c2nc3ccccc3s2)c1=O |  | 5.36 µM (active)
36 | Cc1ccc(S(=O)(=O)N2CCOCC2)cc1NC(=O)CSc1nnc(N)s1 | 2.58% (inactive) | 
37 | Cc1c(C(C)CCCO)oc(=O)c2c1Oc1c(C)c(C(C)C[C@@H](C)O)oc(=O)c1C2 (some centres undefined) | 2.46% (inactive) | 
38 | COc1cc(C2c3c(oc4ccccc4c3=O)C(=O)N2c2nc(C)c(C)s2)ccc1O (centres undefined) | -4.51% (inactive) | 
39 | CCOc1ccc(NC(=O)c2cc3c(=O)n(Cc4cccs4)ccc3nc2C)cc1 | -9.25% (inactive) | 
40 | O=C1NC(c2ccc(-c3ccccc3[N+](=O)[O-])o2)C(C(=O)c2ccc(Cl)cc2)C(O)(C(F)(F)F)N1 (centres undefined) | 3.67% (inactive) | 
41 | CC(=O)NCC(=O)N(Cc1ccco1)C1(C(=O)NC2CCCC2)CCCCC1 | -1.26% (inactive) | 
42 | O=C(NNC(=O)c1ccc(Cl)cc1Cl)c1cccs1 |  | 12 µM (active)
43 | Cc1cc2c(cc1C)C(c1cccc(OC(C)C)c1)CC(=O)N2 (centres undefined) | 3.13% (inactive) | 
44 | CCCCOc1ccc(Cn2c(=O)oc3ccc(C)cc32)cc1OC | -11.5% (inactive) | 
45 | Cc1cc(C)cc(NS(=O)(=O)c2ccc(-c3cc(C)no3)s2)c1 | -17.8% (inactive) | 
46 | C/C(=N\NC(=O)c1cc2c(s1)CCC(C)C2)c1cccnc1 (centres undefined) |  | 16.9 µM (active)
47 | Nc1c(C(=O)OCC(=O)Nc2ccc(OC(F)F)cc2)[nH]c(=O)[nH]c1=O | -1.54% (inactive) | 
48 | COc1ccc(-n2c(SCC(N)=O)nc3c(oc4ccccc43)c2=O)cc1 | 1.9% (inactive) | 
49 | COc1ccc(C(=O)N2CCN(c3ncccn3)CC2)cc1S(=O)(=O)N1CCOCC1 | 1.48% (inactive) | 
50 | COc1cc(CNCCSc2nnnn2C)ccc1OCc1c(F)cccc1Cl | 3.54% (inactive) | 
51 | O=C(CSc1nnc(CNC(=O)c2ccccc2)n1-c1ccc(F)cc1)Nc1ccccc1F | -5.85% (inactive) | 
52 | O=C(CN1CCCCCC1)NCCN1C(=O)S/C(=C\c2ccccc2Cl)C1=O | -7.09% (inactive) | 

Row | Compound | activity change, negative = inhibition | Potency
53 | Cc1ccc(OC(=O)c2cc3ccccc3o2)cc1 |  | 0.757 µM (active)
54 | CCc1nn(CC(=O)N2CCN(c3cccc(C(F)(F)F)c3)CC2)c(=O)c2cc3occc3n12 | -1.64% (inactive) | 
55 | COCc1c(N)c(C)nc(Cl)c1C#N |  | 10.7 µM (active)
56 | COc1ccc(Cl)cc1NC(=O)c1sc2nc3c(cc2c1N)CN(C)CC3 | -1.38% (inactive) | 
57 | CCCCCCC(=O)Nc1nc(C)c(-c2csc(Nc3cc(Cl)ccc3OC)n2)s1 | 3.19% (inactive) | 
58 | Cc1nnc(SCc2nc3ccccc3nc2C)s1 | -1.45% (inactive) | 
59 | O=C(CN1C(=O)NC2(CCCCCC2)C1=O)NCc1cccs1 | -3.93% (inactive) | 
60 | Cc1cccc(Oc2c([N+](=O)[O-])c(=O)n(C)c3ccccc23)c1 | -3.1% (inactive) | 
61 | Cc1ccc(NC(=O)CN2C(=O)CC(C)Sc3ccccc32)c(C)c1 (centres undefined) | -9.71% (inactive) | 
62 | CCc1cc(C(N)=O)c(NC(=O)c2ccc(OC)cc2)s1 |  | 6.01 µM (active)
63 | CN1CCN(c2oc(-c3ccc(COc4ccc(Cl)cc4)o3)nc2C#N)CC1 | -1.14% (inactive) | 
64 | O=C(Nc1ccccc1)C1CCN(C(=O)c2ccc(Br)cc2)CC1 | 3.48% (inactive) | 
65 | O=C1NNC(c2ccccc2)=N/C1=C\c1ccc(Cl)cc1 | -1.28% (inactive) | 
66 | COc1ccc(C2NC(=S)NC3=C2CCc2ccccc23)cc1OC (centres undefined) | 4.29% (inactive) | 
67 | O=C1CCCc2cc(S(=O)(=O)N3CCCC(C(=O)NCc4ccccc4)C3)ccc2N1 (centres undefined) | 5.19% (inactive) | 
68 | S=C(Cc1ccc(Cl)cc1)N1CCOCC1 | -1.16% (inactive) | 
69 | CCOC(=O)c1nn(-c2cccc(C)c2)cc1C(=O)c1ccccc1 |  | 9.53 µM (active)
70 | NC(=O)CSc1nnc(NC(=O)c2ccc(Br)o2)s1 |  | 16.9 µM (active)
71 | Cc1cc(NC(=O)CSc2ncc(C(=O)Nc3ccc(Cl)cc3)c(=O)n2C)no1 | -5.36% (inactive) | 
72 | COc1ccc(C(=O)NC2CCN(C(=S)NCCc3ccccc3)CC2)cc1 | 0.548% (inactive) | 
73 | Cn1c(=O)sc2cc(NS(=O)(=O)c3ccc(C(C)(C)C)cc3)ccc21 | -2.52% (inactive) | 
74 | CNc1nc2c(C)cccn2c(=O)c1C=Nc1ccc(OC)cc1 |  | 12 µM (active)
75 | COc1cccc(N2CCN(S(=O)(=O)c3cc(Br)cc4c3N(C(=O)C3CC3)CC4)CC2)c1 | 0.1% (inactive) | 
76 | CCc1ccc(NC(=O)c2cc(S(=O)(=O)NC3CCCCCC3)ccc2F)cc1 | -8.51% (inactive) | 
77 | COc1ccccc1C(=O)Nn1cnnc1 | 6.9% (inactive) | 
78 | COc1ccc(N(C)C(=O)C2CCN(S(=O)(=O)c3cc(Br)cc4c3N(C(C)=O)CC4)CC2)cc1 | -2.94% (inactive) | 

Row | Compound | activity change, negative = inhibition | Potency
79 | CCCCCCCCC(=O)NCCOc1ccccc1 | -2.85% (inactive) | 
80 | CCC(C)c1ccc(NC(=S)N2CCCC2)cc1 (centres undefined) |  | 15.1 µM (active)
81 | Cc1c(Cl)cnc(NC(=O)COC(=O)c2ccc(S(=O)(=O)NCc3ccco3)cc2)c1Cl | -2.56% (inactive) | 
82 | CC1CCCN(c2csc3ccc(F)cc3c2=O)C1 (centres undefined) |  | 6.01 µM (active)
83 | O=C(Nc1nc2ccc([N+](=O)[O-])cc2s1)c1ccncc1 |  | 1.07 µM (active)
84 | O=C(Nc1cccc(O)c1)c1ccc(C(=O)c2ccccc2)o1 |  | 6.75 µM (active)
85 | CCn1c2c(c(=O)n3ncc(C(=O)N4CCN(c5ccccc5)CC4)c13)CN(Cc1ccc(OC)cc1)CC2 | -2.48% (inactive) | 
86 | c1csc(-c2cn3c(n2)SCC3)c1 | -22.6% (inactive) | 
87 | COc1ccc(CCNC(=O)c2cc(=O)c3c(C)cc(C)cc3o2)cc1OC | -16.7% (inactive) | 
88 | Cc1nc2ccccn2c1C(=O)NN=C1CCN(C)CC1 | -1.15% (inactive) | 
89 | Cc1ccc(OCCCC(=O)Nc2ccc(N3CCOCC3)cc2)cc1 | -2.1% (inactive) | 
90 | Cc1nonc1C(=O)N/N=C/c1ccc(O)cc1 |  | 6.01 µM (active)
91 | COc1ccccc1N1CCN(C(=O)c2c(-c3c(Cl)cccc3Cl)noc2C)CC1 | 4% (inactive) | 
92 | Cc1cc(Br)ccc1SCC(=O)OCC(=O)NCc1ccc2c(c1)OCO2 | 2.23% (inactive) | 
93 | COc1cc(C(F)(F)F)nc2c(Br)c(C(C)(C)C)nn12 | -4.91% (inactive) | 
94 | CCc1ccc(NC(=O)CCNS(=O)(=O)c2cccs2)cc1 | -19.1% (inactive) | 
95 | CCCN1CCc2nc(N3CCN(C)CC3)ncc2C1 | -5.04% (inactive) | 
96 | CCCc1nc(NCc2ccc3c(c2)OCO3)c2nnn(Cc3ccccc3Cl)c2n1 | -0.879% (inactive) | 
97 | CCN(CC)C(=O)CSc1ncnc2c1cnn2-c1ccccc1 |  | 16.9 µM (active)
98 | Cc1occc1C(=O)NNC(=S)NCC(C)C | -0.662% (inactive) | 
99 | CC(C)(C)C(=O)c1cnc(Nc2ccccc2)s1 |  | 6.01 µM (active)
100 | CCn1cc(C(=O)NCc2ccccc2)c(=O)c2cc(S(=O)(=O)N3CCCCC3)ccc21 | -1.44% (inactive) | 
101 | CC(C)(COC(=O)Nc1ccccc1)COC(=O)Nc1ccccc1 | -14.3% (inactive) | 
102 | Oc1oc(-c2ccccc2Br)nc1/C=N/c1ccccn1 |  | 7.57 µM (active)
103 | Cc1ccccc1Nc1nnc(SCC(=O)c2cc3ccccc3o2)s1 | -1.37% (inactive) | 
104 | COc1c(Cl)cc(Cl)cc1C(=O)Nc1cccc2cccnc12 | -0.765% (inactive) | 
